PPC-1+TRAIL kill – compounds killing PPC-1 cancer cells with TRAIL present (potentiator screen, no TRAIL-free arm) | PPC-1 cells + TRAIL, ATPLite viability luminescence | cell killing (% activity), % at 4 µM or 5 µM | 220,000 compounds, 0.41% hits | AID 1443;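 active means cell killing above 50% in the first pass at 4 µM, then a duplicate retest at 5 µM averaging 50% or more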
HSF1 inhib – HSF1 inhibition; activity change, negative = inhibition, % at 7.5 µM (by protocol); 300,000 compounds, 0.77% hits; NIH3T3-HGL HSE-luciferase, MG132-induced, luminescence 8 h; active compounds read low; AID 2098;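 active means more than half of replicate wells show activity change below -50%, luminescence cut by over half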;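 further: luciferase reports HSF-1 transcriptional activity via heat shock element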
STAT1 inh – reduces IFN-gamma driven STAT1 reporter signal. NIH 3T3 STAT1-luciferase reporter, luminescence. inhibition, % at 5.5 µM. 200,000 compounds, 0.35% hits. AID 920;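 active means inhibition above a set limit, the mean inhibition across all tested compounds plus 3 SD, cut at about 34% in these data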
HSP90 inh – HSP90 refolding inhibition in rabbit reticulocyte lysate; inhibition, % at 5.6 µM; 290,000 compounds, 0.91% hits; AID 1789; luciferase refolding luminescence, 3 h;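 active means inhibition above the screen-wide mean plus 3 SD, computed separately per campaign, cut at about 16% in these data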;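 further: inhibitors lower the luminescence because luciferase stays unfolded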
C8 TRAIL sens – sensitizes caspase-8 expressing cells to TRAIL; NB7+C8 cells + TRAIL, ATPlite viability luminescence; inhibition (viability loss, TRAIL sensitization), % at 10 µM; 360,000 compounds, 1% hits; AID 624354;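 active means compounds causing at least 50% loss of cell viability in the single-dose screen, relative to plate controls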
STAT3 inh – inhibitors of IL-6 induced STAT3 signaling | U3A cells, IL-6 STAT3-luciferase reporter, luminescence; host cell line lacks STAT1 | inhibition, % at 5.5 µM | 190,000 compounds, 0.89% hits | AID 862;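 active means inhibition above the mean inhibition across all screened compounds plus 3 SD, cut at about 44% in these data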
HSP90 inh confirm – confirmation of HSP90 inhibitors; rabbit reticulocyte lysate, luciferase refolding luminescence, 3 h; 2,300 compounds, 64% hits; AID 1846; inhibition, % at 5.9 µM; shares compounds with HSP90 inh; in the data active means inhibition above about 18%
luciferase ctr – counter-screen for HSP90 inhibitors: inhibitors of firefly luciferase; shares compounds with HSP90 inh; purified native firefly luciferase, luminescence; inhibition, % at 5.9 µM; 2,300 compounds, 48% hits;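 active means inhibition above the mean inhibition of all tested sample wells plus 3 SD, cut at about 10% in these data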
Target sequence (P08659 whole entry, looked up): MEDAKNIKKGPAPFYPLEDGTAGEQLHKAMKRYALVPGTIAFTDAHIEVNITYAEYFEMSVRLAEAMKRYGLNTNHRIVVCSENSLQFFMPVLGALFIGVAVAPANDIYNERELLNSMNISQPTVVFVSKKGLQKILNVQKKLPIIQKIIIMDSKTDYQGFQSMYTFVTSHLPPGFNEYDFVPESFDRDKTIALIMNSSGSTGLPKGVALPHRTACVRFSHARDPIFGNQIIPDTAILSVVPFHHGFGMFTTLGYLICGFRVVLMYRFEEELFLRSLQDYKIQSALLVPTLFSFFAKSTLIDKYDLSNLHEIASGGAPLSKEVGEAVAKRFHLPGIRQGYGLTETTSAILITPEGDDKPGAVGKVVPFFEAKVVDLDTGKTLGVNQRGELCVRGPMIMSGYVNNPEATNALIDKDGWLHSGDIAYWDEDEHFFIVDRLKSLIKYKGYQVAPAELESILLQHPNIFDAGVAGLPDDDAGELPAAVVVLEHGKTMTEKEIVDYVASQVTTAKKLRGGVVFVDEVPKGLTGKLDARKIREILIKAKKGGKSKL
A number is an active result; n = inactive; u = inconclusive; x = no result shown. In the library only some 2.4% were active in any assay of this set; here they are far more common.

SMILES	PPC-1+TRAIL kill	HSF1 inhib	STAT1 inh	HSP90 inh	C8 TRAIL sens	STAT3 inh	HSP90 inh confirm	luciferase ctr
CCOc1ccc2c(c1)c(N=Nc1cccc(C(=O)O)c1)c(O)n2C	n	n	n	27	n	n	30	n
Cc1ccc(C(=O)CN2/C(=C(\O)c3ccccc3)C(=O)c3ccccc3S2(=O)=O)c(C)c1	n	n	n	40	n	n	n	n
COc1ccc(C(=O)N2CCC2(C)C(=O)NC(C)C)cc1 (stereo not given)	x	x	x	x	n	x	x	x
Cc1ccc[n+](CC(=O)Nc2cc(C(F)(F)F)ccc2Cl)c1	n	n	n	n	n	n	x	x
O=C1c2ccccc2C(=O)N1CCCCN(C(=O)c1ccco1)c1ccc(Cl)cc1	n	n	n	n	n	n	x	x
CCOC(=O)c1ccc(NC(=S)NC(=O)c2cncc(Br)c2)cc1	x	n	x	n	n	x	x	x
COC(=O)c1c(N)sc(C(=O)NCCc2ccccc2)c1C	x	n	x	87	75	x	87	82
CCOc1cc(/C=N/Nc2ccc(C(=O)O)cc2)ccc1OC(=O)c1ccccc1C	n	n	x	n	n	x	x	x
O=C(Nc1ccc2c(c1)OCCO2)C(C1CC1)n1c(=O)c(-c2cc3ccccc3[nH]2)nc2ccccc21 (stereo not given)	x	x	x	x	n	x	x	x
COc1cc(C(=O)Nc2cc(S(C)(=O)=O)ccc2Cl)ccc1OCC(=O)N1CCOCC1	x	x	x	x	n	x	x	x
O=C(/C=C/c1ccco1)N1CCc2ccccc21	n	n	n	24	n	n	41	25
CCn1c(=O)cc(OCC(=O)NCCc2ccc(OC)c(OC)c2)c2ccccc21	n	n	n	48	n	n	n	n
CC1=C(C(=O)NCc2ccc3c(c2)OCO3)C2(CCC(C)CC2)OC1=O (stereo not given)	n	n	n	57	n	n	n	n
Nc1ccccc1SSc1ccccc1N	n	n	x	n	n	x	36	n
CC(C)CNC(=O)c1cccc(NC(=O)c2ccc(Cl)c([N+](=O)[O-])c2)c1	n	n	n	n	n	n	x	x
O=C(O)c1cc(N/N=C/C(Cl)=C/c2ccccc2)ccc1Cl	n	n	59	48	n	51	89	80
Cc1ccsc1C(=O)Nc1nc2ccccc2[nH]1	n	n	x	22	60	x	38	29
Cc1ccc(NC(=O)[C@@H](CC(C)C)NC(=O)[C@@H]2Cc3ccccc3CN2)cc1	x	n	x	n	n	x	x	x
NC(=O)c1ccccc1NC(=O)/C=C/c1cccc(Cl)c1	n	n	n	n	n	n	x	x
O=C(C[C@H]1CC[C@H]2[C@@H](COC[C@@H](O)CN2S(=O)(=O)c2ccc(F)cc2)O1)N[C@@H]1CCN(Cc2ccccc2)C1	x	x	x	x	n	x	x	x
COc1cccc(C(O)c2nc(-c3ccc(N(C)C)cc3)cs2)c1 (stereo not given)	x	x	x	x	n	x	x	x
Cc1ccc(/C=N/Nc2ccc(Cl)c(C(=O)O)c2)s1	n	n	n	24	n	n	77	37
COc1cccc(-c2nc3nc(C)cc(C)n3c2NCc2ccccc2)c1	x	x	x	x	n	x	x	x
[O-]/[N+](=C\c1ccco1)c1ccc(Cl)cc1	x	n	x	42	n	x	82	n
COc1ccc(-c2cc(=O)[nH][nH]2)cc1	n	n	n	34	n	n	n	n
SMILES	PPC-1+TRAIL kill	HSF1 inhib	STAT1 inh	HSP90 inh	C8 TRAIL sens	STAT3 inh	HSP90 inh confirm	luciferase ctr
CC(C)[C@@H]1Cc2[nH]c(=O)[nH]c(=O)c2[C@H](c2ccc(F)cc2)O1	x	x	x	x	n	x	x	x
O=C(O)c1ccc2nc(-c3ccccc3)c(-c3ccccc3)nc2c1	n	u	n	42	n	n	51	37
CCc1ccc2oc(-c3ccc(OC)cc3)cc(=Nc3cccc(C(=O)O)c3)c2c1	n	n	n	24	n	n	n	n
CCc1nc(C)cn1S(=O)(=O)c1ccc2c(c1)OCCO2	x	x	x	x	n	x	x	x
CCOc1ccc(NC(=O)c2[nH]c(C)c(C(C)=O)c2C)cc1	x	n	x	19	n	x	n	n
COc1ccc(NC(=O)c2noc3c2CCC3)cc1	n	n	n	27	n	n	20	31
CN(C)S(=O)(=O)c1ccc(C(=O)Nc2nc3ccccc3[nH]2)cc1	n	n	n	n	n	n	x	x
CCc1ccc(C(=O)/C=C/c2cnn(C)c2C)s1	n	n	n	35	n	n	26	52
N#CC(=C1C=CC(=NO)C(Cl)=C1)c1ccccc1	x	x	x	x	n	x	x	x
c1ccc(CSc2nnc3ccc(-c4ccncc4)nn23)cc1	n	n	n	n	n	n	x	x
O=C1C=C(N2CCOCC2)c2cccc3cccc1c23	x	x	x	x	n	x	x	x
CCN(CC)CCN(Cc1cc2cc3c(cc2[nH]c1=O)OCO3)C(=S)NC	x	n	x	29	n	x	n	n
Cc1[nH]n(-c2cccc3ccccc23)c(=O)c1/C=N/NC(=O)c1cccc([N+](=O)[O-])c1	n	n	n	n	n	n	x	x
COC(=O)C[C@@H]1C=C[C@H](NC(=O)Cc2ccccn2)[C@@H](CO)O1	x	x	x	x	n	x	x	x
COc1ccccc1CNC(=O)c1cc(-c2cc(F)ccc2OC(C)C)n[nH]1	x	x	x	x	n	x	x	x
CCCC1NC(=O)c2cccnc2-n2c1nc1cc(C)cc(C)c1c2=O (stereo not given)	x	x	x	x	n	x	x	x
Oc1ccc(Br)cc1CNc1cccc2cccnc12	x	n	x	25	n	x	n	n

Source: PubChem (several laboratories)
